Assay results published in PubChem BioAssay (Tox21).
Inconclusive results are not listed. Activity calls are given as the source filed them. Unless noted, the call rests on the fitted dose curve; in most records, active means well fitted curve in the direction sought with a large enough effect in the repeat runs; inconclusive means weak or mixed curves; inactive means no such curve, though single readings can be large; an effect the other way counts as inactive or inconclusive.

Experiments:
[1] = qHTS assay to identify small molecule antagonists of the vitamin D receptor (VDR) signaling pathway - cell viability counter screen (AID 743225); further: nearly all actives have a fitted effect of over 50% in size
Method in brief: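 Cytotoxicity toward the VDR-bla HEK 293T line was scored by ATP-based CellTiter-Glo luminescence, read in the wells already used for the beta-lactamase readout after 16 h compound treatment under 3 nM 1-alpha,25-dihydroxyvitamin D3 stimulation.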

[2] = qHTS assay to identify small molecule agonists of the NFkB signaling pathway (AID 1159509; active means well fitted curve in the direction sought with a large enough effect in the signal ratio in the repeat runs, not every such curve was filed as active; the % refers to the signal ratio; further: series mostly up to about 61 µM)
Method in brief: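 NFkB-bla ME-180 cells carry a beta-lactamase reporter under an NF-kB response element. They were plated overnight, then exposed to compounds for 5 h at 37 C. Read-out is LiveBLAzer FRET after 1.5 hr at room temperature (405 nm excitation; 460/530 nm emission).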

[3] = qHTS assay to identify small molecule agonists of the NFkB signaling pathway - cell viability counter screen (AID 1159515; calls by dose curve; further: series mostly up to about 61 µM; nearly all actives have a fitted effect of over 55% in size)
Method in brief: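 NFkB-bla ME-180 cells, 2,000/well, plated overnight at 37 C; compound added for 5 hr at 37 C. Viability read in the same wells as the bla reporter, by CellTiter-Glo luminescence after 30 min at room temperature.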

[4] = qHTS assay to identify small molecule agonists of the endoplasmic reticulum stress response signaling pathway (AID 1159516; active means well fitted activation curve with a large enough effect in the signal ratio in the repeat runs, not every such curve was filed as active; the % refers to the signal ratio)
Method in brief: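 CellSensor ESRE-bla HeLa cells, 1,500 per well, plated overnight, then exposed to compounds for 5 hr at 37 C. Beta-lactamase reporter read with LiveBLAzer B/G FRET substrate after 2 hr at room temperature, 405 nm excitation, 460 and 530 nm emission.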

[5] = qHTS assay to identify small molecule antagonists of the retinoid-related orphan receptor gamma (ROR-gamma) signaling pathway - cell viability counter screen (AID 1159520); further: nearly all actives have a fitted effect of over 50% in size
Method in brief: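 Cytotoxicity was read from cellular ATP (CellTiter-Glo luminescence) after 16 hr at 37 C with 1 uM doxycycline induction. The inducer was added 2 hr after compound transfer to Tet-on ROR gamma CHO cells.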

[6] = target: Nuclear receptor ROR-gamma (Homo sapiens) (UniProt P51449); test: qHTS assay to identify small molecule antagonists of the retinoid-related orphan receptor gamma (ROR-gamma) signaling pathway (AID 1159521;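 further: CHO cells with doxycycline inducible ROR-gamma driving an RORE luciferase reporter; top concentration of the series differs between compounds; nearly all actives have a fitted effect of over 50% in size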)
Method in brief: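 Readout: ONE-Glo luciferase luminescence, 30 min at room temperature. System: Tet-on RORγ CHO, RORE-LUC. Sequence: compound 2 h, doxycycline 1 uM final, 16 h at 37 C.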

[7] = qHTS assay to identify small molecule agonists of the AP-1 signaling pathway - cell viability counter screen (AID 1159525; calls by dose curve; further: nearly all actives have a fitted effect of over 55% in size)
Method in brief: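 Luminescent ATP readout (Cell Titer Glo, 30 min RT), normalised to DMSO and tetra n-octyl ammonium bromide controls. Cells were ME-180 AP-1-bla in 0.5% dialyzed FBS Opti-MEM, with a 5 h, 37 °C compound exposure.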

[8] = qHTS assay to identify small molecule agonists of the AP-1 signaling pathway (AID 1159526; calls by dose curve)
[9] = target: Retinoic acid receptor RXR-alpha (Homo sapiens) (UniProt P19793); test: qHTS assay to identify small molecule agonists of the RXR signaling pathway (AID 1159527; calls by dose curve; further: nearly all actives have a fitted effect of over 35% in size)
Retinoic acid receptor RXR-alpha (Homo sapiens), sequence (P19793 whole entry, looked up): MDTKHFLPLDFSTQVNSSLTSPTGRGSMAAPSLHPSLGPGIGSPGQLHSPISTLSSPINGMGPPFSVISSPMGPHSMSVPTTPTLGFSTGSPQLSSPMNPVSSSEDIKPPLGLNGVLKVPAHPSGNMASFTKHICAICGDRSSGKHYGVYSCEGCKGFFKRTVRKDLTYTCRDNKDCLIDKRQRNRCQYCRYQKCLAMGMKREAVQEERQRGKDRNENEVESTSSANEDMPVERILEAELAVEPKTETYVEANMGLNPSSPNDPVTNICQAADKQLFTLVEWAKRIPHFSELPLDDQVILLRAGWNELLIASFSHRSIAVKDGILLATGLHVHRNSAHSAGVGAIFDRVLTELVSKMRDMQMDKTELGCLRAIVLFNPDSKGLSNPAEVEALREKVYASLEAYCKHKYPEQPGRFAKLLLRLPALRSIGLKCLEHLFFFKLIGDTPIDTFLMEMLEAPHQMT
Method in brief: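 Reporter activation is measured as beta-lactamase activity via FRET substrate cleavage (emission 460/530 nm) in HEK 293T cells expressing an RXR-alpha-driven bla construct, following 16 hr compound exposure at 37 C.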

[10] = qHTS assay to identify small molecule agonists of the RXR signaling pathway - cell viability counter screen (AID 1159529); further: series mostly up to about 77 µM; nearly all actives have a fitted effect of over 50% in size
Method in brief: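 Tox21 10K compounds were tested for cytotoxicity against GeneBLAzer RXR-alpha HEK 293T cells grown in 2% charcoal-stripped FBS. Exposure lasted 16 hr at 37 C, 5% CO2; viability read by CellTiter-Glo luminescence.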

[11] = qHTS assay to identify small molecule agonists of the retinoic acid receptor (RAR) signaling pathway (AID 1159553)
Method in brief: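 C3RL4 RARE-luciferase cells were seeded at 1,000/well and grown overnight at 37 C, then exposed to compounds for 6 hr at 37 C, 5% CO2. Luciferase reagent was added and luminescence was read after 30 min at room temperature.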

[12] = qHTS assay to identify small molecule antagonists of the estrogen related receptor (ERR) signaling pathway from Tox21 library - cell viability counter screen (AID 1224834); further: nearly all actives have a fitted effect of over 30% in size
Method in brief: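 ERR reporter cells, 2,000 per well, rested 6 h, then exposed to compound in DMSO for 17.5 hours at 37 C. Viability read as fluorescence after 30 min with CellTiter-Fluor.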

[13] = qHTS assay to identify small molecule antagonists of the retinoid acid receptor (RAR) signaling pathway - cell viability counter screen (AID 1159551); further: nearly all actives have a fitted effect of over 35% in size
Method in brief: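 C3RL4 RARE-luciferase cells, 1,000/well, incubated overnight, then dosed with compound plus 1 uM retinol (final). After 6 hr at 37 C, viability read by CellTiter-Glo ATP luminescence following 30 min at room temperature.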

[14] = qHTS assay to identify small molecule antagonists of the retinoic acid receptor (RAR) signaling pathway (AID 1159552; further: nearly all actives have a fitted effect of over 50% in size)
Method in brief: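 Overnight-plated C3RL4 reporter cells get compound, then retinol to 1 uM final; plates sit 6 hr at 37 C, 5% CO2. A luciferase reagent is added and light output recorded after 30 min at room temperature.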

[15] = qHTS assay to identify small molecule antagonists of the estrogen related receptor signaling pathway with the pleiotropic PPARgamma coactivator (PGC) cell viability counter screen (AID 1224822; further: series mostly up to about 46 µM)
Method in brief: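 PGC/ERR cells rested 6 h, then compound-treated 17.5 h at 37 C. CellTiter-Fluor added for 30 min at 37 C, viability measured by fluorescence intensity.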

Measured: Potency

CCCCCCCCCCCCCCCC(=O)OCC
not listed: [13] | [14] | [15]
inactive: all other assays above

CCC1CCC(CCC(=O)O)C1 (centres undefined)
not listed: [1] | [9] | [15]
inactive: all other assays above

O=c1[nH]c2cc(C(F)(F)F)c(N3CCOCC3)cc2n(CP(=O)(O)O)c1=O
not listed: [14] | [15]
inactive: all other assays above

CC(=O)C(=O)CC(C)C
not listed: [11] | [14] | [15]
inactive: all other assays above

COC(C)(C)OC
not listed: [1] | [11] | [14] | [15]
inactive: all other assays above

CC(C)N=C=NC(C)C
not listed: [13] | [15]
inactive: all other assays above

CNCc1ccc(NC(=O)c2c[nH]c3c2C(=O)CCC3)cc1
not listed: [10] | [11] | [15]
inactive: all other assays above

C[C@H](CS)C(=O)N1CCC[C@H]1C(=O)O
not listed: [1] | [11] | [14]
inactive: all other assays above

O=CNNC=O
not listed: [11] | [14] | [15]
inactive: all other assays above

CCN(CC)CCOC(=O)C(c1ccccc1)c1ccccc1
not listed: [13] | [15]
inactive: all other assays above

C=C(C)C(=O)OCCC(F)(F)C(F)(F)C(F)(F)C(F)(F)C(F)(F)C(F)(F)F
not listed: [1] | [11] | [14] | [15]
inactive: all other assays above

O=c1[nH][nH]c(=O)c2cc([N+](=O)[O-])ccc12
not listed: [11] | [14] | [15]
inactive: all other assays above

C=CC(=O)O
not listed: [13] | [15]
inactive: all other assays above

CCN(CC)CC(=O)Nc1c(C)cccc1C(=O)OC
not listed: [11] | [14] | [15]
inactive: all other assays above

CS(=O)(=O)c1ccc([C@@H](C[C@H]2CCC(=O)C2)C(=O)Nc2cnccn2)cc1Cl
not listed: [1] | [11] | [13] | [14] | [15]
inactive: all other assays above

Cc1ccc(Nc2c(F)cccc2Cl)c(CC(=O)O)c1
not listed: [10] | [11] | [14] | [15]
inactive: all other assays above

C/C(C=O)=C\c1ccccc1
not listed: [14] | [15]
inactive: all other assays above
